# Measurements: PubChem BioAssay (NCI)
# The panel holds about 83,000 compounds, 20% with a hit somewhere; the sample as a whole holds those more often.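 Compound tested at a single concentration for 48 hours in 96-well plates; a percent growth value below 10 was scored as active.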 A number with no mark means an inactive call. Calls of active or inactive are those of the source.
# How the values were obtained:
# Experiment in all cases: NCI-60 one-dose screen, 48 h (100 = growth as untreated, 0 = no growth, -100 = all killed)
# Conditions in all cases: 10 µM unless noted
# [1] = test system: SK-MEL-2 melanoma
# [2] = test system: EKVX NSCLC
# [3] = test system: SN12C renal
# [4] = test system: UO-31 renal
# [5] = test system: TK-10 renal
# [6] = test system: ACHN renal
# [7] = test system: CAKI-1 renal
# [8] = test system: A498 renal
# [9] = test system: CCRF-CEM leukemia
# [10] = test system: MOLT-4 leukemia
Structure (SMILES),growth [1],growth [2],growth [3],growth [4],growth [5],growth [6],growth [7],growth [8],growth [9],growth [10]
c1coc(-c2c3ccc(=[N+]4CCCCC4)cc-3oc3cc(N4CCCCC4)ccc23)c1,-80.4% (active),-66.5% (active),-75.4% (active),-84.6% (active),-93.3% (active),-95.9% (active),-82.9% (active),-66.3% (active),-50.1% (active),-43% (active)
O=C1Nc2ccccc2/C1=C/c1cn(C(=O)c2c(Cl)cccc2Cl)c2ccccc12,39.9%,81.5%,56.1%,50.7%,90.7%,43.6%,18.7%,52.5%,70.5%,43.9%
NC[C@H](O)c1ccc(O)c(O)c1,110%,113%,85.4%,103%,97.7%,90.1%,109%,112%,-46.2% (active),115%
COc1cc(C(=O)/C=C/c2c(-c3ccc(F)cc3)nc3sc(C)cn23)cc(OC)c1OC,144%,17.4%,56.3%,58%,52.2%,46.5%,32.8%,-1.47% (active),14.8%,-38.8% (active)
COc1cc(/C=N/n2c(CN3CCOCC3)nc3ccccc3c2=O)cc(OC)c1OC,113%,107%,101%,87.7%,103%,103%,100%,81.8%,104%,103%
CCN(CC)c1ccc2nc3c4ccccc4c(=NC(=O)c4ccccc4-c4c5ccc(N(CC)CC)cc5[o+]c5cc(N(CC)CC)ccc45)cc-3oc2c1,41.7%,54.6%,64%,32.6%,74.6%,73.6%,55.2%,86.9%,24.4%,-23.9% (active)
CCc1ccccc1-n1c(N)c(C#N)c(-c2ccc(N(C)C)cc2)c(C#N)c1=O,112%,90.4%,96.8%,85.3%,99.6%,94.8%,93.6%,94.2%,-30.8% (active),117%
C=CCSc1nc2ccccc2cc1/C=N/O,84.4%,76.6%,89.5%,58.9%,108%,87.6%,75.1%,98%,95.5%,86.7%
O=C(c1ccccc1)c1c(/C=C/c2ccccc2)nc2ccccc2c1/C=C/c1ccc(Br)cc1,110%,102%,92.7%,68.2%,107%,97%,80.9%,79.9%,97%,94.6%
Cc1ccc(C(=NN=C(N)N)c2ccc(C)cc2)cc1,-4.66% (active),52.4%,22.6%,21%,12.9%,23.8%,27.1%,17.1%,14.7%,5.74% (active)
COc1ccc(C(=NN=C(N)N)c2ccc(OC)cc2)cc1,32.3%,81.9%,49.9%,62.4%,40.1%,37.6%,73.4%,66.7%,60%,40%
C[C@H]1[C@H]2[C@H]3CC[C@@H]4[C@@]5(C)C/C(=C/c6cccnc6)C(=O)C(C)(C)[C@@H]5CC[C@@]4(C)[C@]3(C)CC[C@]23CO[C@]1(C)[C@@H](C(=O)/C=C\c1cccnc1)C3,-25.5% (active),-1.58% (active),-17.7% (active),-97.3% (active),-14.5% (active),-22.2% (active),9.32% (active),-59.1% (active),17.9%,16.7%
CCOc1ccccc1-n1c(CN2CCN(C(=O)COc3ccc(CNCCCCCCN4C5CCCC4CC(OC(=O)Nc4cc(C)ccc4OC)C5)cc3)CC2)nc2ccccc2c1=O (stereo not given),-90.9% (active),-92.1% (active),-91% (active),-98.5% (active),-86.3% (active),-100% (active),-100% (active),-93.4% (active),-64.9% (active),-68% (active)
O=C(/C=C/c1ccc(Cl)nc1)c1ccc(Cl)cc1Cl,106%,97.5%,106%,89.3%,100%,93.1%,71.2%,88.8%,7% (active),15.9%
OC(COc1ccccc1Cl)COc1ccccc1Cl,107%,106%,97%,82.1%,102%,97.3%,106%,85.2%,-46.3% (active),92.3%
Cc1ccc(NS(=O)(=O)c2ccc3c(c2)C(=O)CC(c2ccc(C(=O)C(C)C)cc2)N3)cc1C (stereo not given),64.2%,22.7%,76.4%,51.7%,77.9%,55.1%,55.9%,45.2%,50.3%,54.5%
Cc1nn(-c2ccccc2)c(Oc2ccc(Cl)cc2)c1/C=N\N=c1/sc2ccccc2n1C,78.1%,85.5%,88.4%,62.1%,117%,93.9%,81.3%,92.2%,86.8%,74.1%
COc1ccc(C2CC(c3cccc(OC)c3)=NN2C(=O)c2cc(OC)c(OC)c(OC)c2)cc1 (stereo not given),35.9%,46.5%,39.6%,27.4%,36.8%,46.9%,23.6%,-0.548% (active),8.7% (active),9.31% (active)
N#C/C(=C\c1ccc(-c2ccccc2F)o1)c1nc(-c2ccco2)cs1,96.5%,67%,96.7%,68.8%,65.2%,90.4%,56.8%,66.9%,95%,91.9%
O=C1/C(=C/c2ccccc2)CCc2nc3ccccc3c(/C=C/c3ccc(Cl)cc3)c21,93.7%,79%,83.5%,69.1%,145%,97.3%,83.7%,92.1%,84.1%,80.3%
O=S(=O)(O)c1ccc(N/N=C/c2ccccc2Cl)cc1,102%,116%,106%,82.7%,104%,99.6%,89.8%,100%,95.4%,103%
COC(=O)c1ccc(C2Nc3ccc(S(=O)(=O)Nc4ccc(C)c(C)c4)cc3C3OCCC23)cc1 (stereo not given),93.4%,57.9%,85.3%,74.9%,90.4%,89.4%,75%,74.3%,74.2%,60.6%
CC1(C)CC(=O)C2=C(C1)N(c1ccc(OC(F)(F)F)cc1)C(N)=C(C#N)C2c1ccc(Cl)cc1 (stereo not given),90.7%,84.6%,80%,89.9%,89.7%,71.4%,60.8%,94.4%,96.5%,95.4%
Nc1n[nH]c(-c2cc(Cl)ccc2O)c1-c1ccccc1,75.9%,72.6%,86.5%,61.9%,106%,61.3%,79.7%,101%,85.2%,72.7%
O=C1c2cccc(NCCN=Cc3cc([N+](=O)[O-])ccc3O)c2C(=O)c2c(NCCN=Cc3cc([N+](=O)[O-])ccc3O)cccc21,96%,87.5%,40.5%,76.5%,114%,70.7%,56.7%,80.9%,32.5%,4.21% (active)
COc1ccc(-c2[nH]c(=S)n(C(CC3(C)NCC(=O)N3n3c(-c4ccccc4)cc(C)nc3=S)c3ccc(OC)cc3)c(=O)c2Br)cc1 (stereo not given),73.5%,60.5%,65.5%,38.6%,63.5%,67.5%,31.4%,-10.4% (active),57.5%,54.6%
